Data as given in PubChem BioAssay (NCATS).
Results filed as inconclusive are left out. Calls of active or inactive are those of the source. Calls follow the shape of the full dose curve.

Assay: Primary qHTS to identify inhibitors of SARS-CoV-2 cell entry (AID 1645846); also: nearly all actives have a fitted effect of over 45% in size
Conditions: SARS-CoV-2 pseudovirus cell entry assay, luminescence; activity change, negative = inhibition: at 57.1 µM (top of the series) unless noted
Outline: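 Using luciferase-reporting pseudoviruses carrying Wuhan-Hu-1 spike, the screen tracks entry into stably ACE2-expressing cells over 48 hr. Activity is expressed relative to spike particles versus particles lacking any fusion protein.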
Potency is read from the fitted curve at half-maximal effect.

Row | Compound | activity change, negative = inhibition | Potency | outcome
1 | O=C1NC(=O)[C@@H](c2cn3c4c(cccc24)CCC3)[C@@H]1c1c[nH]c2ccccc12 | -73.3% | – | –
2 | CC(C)NC(=O)COc1cccc(-c2nc(Nc3ccc4[nH]ncc4c3)c3ccccc3n2)c1 | -14.8% | – | –
3 | Fc1cccc(-n2cnc3c(NCc4nc5c(F)c(F)ccc5[nH]4)nc(N4CCOCC4)nc32)c1 | -62.7% | – | –
4 | COc1nc(OCc2cccc(-c3ccccc3)c2C)ccc1CNCCNC(C)=O | – | 11.2 µM (active) | –
5 | C/C(=N\NC(=S)N1CCC1)c1ccccn1 | -96.5% | – | –
6 | CNC(=O)c1ccc(Nc2ncc(C(F)(F)F)c(NCc3nccnc3N(C)S(C)(=O)=O)n2)cc1 | – | 0.891 µM (active) | –
7 | Cc1[nH]c2ccccc2c1CCNCc1ccc(/C=C/C(=O)NO)cc1 | – | – | inactive
8 | CN(C)CCOc1ccc(-c2nc(-c3ccc4c(c3)CC/C4=N\O)c(-c3ccncc3)[nH]2)cc1 | – | 12.6 µM (active) | –
9 | CN(C)CCNC(=O)NC[C@H]1CC[C@@H]2[C@H](O1)c1cc(C(F)(F)F)ccc1N[C@H]2c1ccccc1 | – | 25.1 µM (active) | –
10 | CC(C)(O)CS(=O)(=O)Nc1ccc2c(c1)CCN(C(=O)COc1cccnc1)C2 | -97.4% | – | –
11 | Nc1ccc(/C=C/C(=O)NCc2cc3cc(-c4ccc(C(=O)N5CCC(F)(F)CC5)cc4)cc(-c4ccc(F)cc4)c3o2)cn1 | -96.3% | – | –
12 | CCC[C@H](N[C@H]1CCc2cc(F)cc(F)c2C1)C(=O)Nc1cn(C(C)(C)CNCC(C)(C)C)cn1 | – | 31.6 µM (active) | –
13 | Cn1cc(-c2cnn3c(N)c(Br)c([C@@H]4CCCNC4)nc23)cn1 | – | 35.5 µM (active) | –
14 | Cc1ccc(NS(=O)(=O)c2cccc(C#N)c2)c2[nH]cc(C#N)c12 | -10.5% | – | –
15 | COc1ccc([C@@H](O)[C@@H](C)Oc2ccc([C@H]3O[C@H](c4ccc(O[C@H](C)[C@H](O)c5ccc(OC)c(OC)c5)c(OC)c4)[C@H](C)[C@H]3C)cc2OC)cc1OC | -95.6% | – | –
16 | COc1ccc2[nH]c(S(=O)Cc3ncc(C)c(OC)c3C)nc2c1 (centres undefined) | -98.9% | – | –
17 | COc1ccc(S(=O)(=O)Nc2cc(-c3csc(C#N)c3)ccc2C)cc1 | -92% | – | –
18 | COc1cc(N2CCC(O)CC2)ccc1Nc1cc(Nc2ccccc2S(=O)(=O)C(C)C)c2cc[nH]c2n1 | -27.7% | – | –
19 | Cc1cc2c(F)c(Oc3ncnn4cc(OCC(C)OC(=O)C(C)N)c(C)c34)ccc2[nH]1 (centres undefined) | – | 11.2 µM (active) | –
20 | NS(=O)(=O)c1ccc(S(=O)(=O)Nc2cccc3c(Cl)c[nH]c23)cc1 | -3.77% | – | –

Row | Compound | activity change, negative = inhibition | Potency | outcome
21 | O=C(CCCCCCNC(=O)c1cnc(N(c2ccccc2)c2ccccc2Cl)nc1)NO | 2.82% | – | –
22 | Cc1nc(NC(=O)N2CCC[C@H]2C(N)=O)sc1-c1csc(C(C)(C)C)n1 | – | – | inactive
23 | Cc1ccc([N+](=O)[O-])cc1S(=O)(=O)N(C)/N=C/c1cnc2ccc(Br)cn12 | -94.8% | – | –
24 | Cc1c(O)cccc1C(=O)NC(CSc1ccccc1)C(O)CN1CC2CCCCC2CC1C(=O)NC(C)(C)C (centres undefined) | – | 31.6 µM (active) | –
25 | Nc1nc(N)c2nc(-c3cccc(Cl)c3)c(N)nc2n1 | 1.13% | – | –
26 | CN(Cc1ccc(/C=C/C(=O)NO)cc1)CC12CC3CC(CC(C3)C1)C2 | – | 5.01 µM (active) | –
27 | CN(C)C/C=C/C(=O)Nc1cccc(C(=O)Nc2cccc(Nc3ncc(Cl)c(-c4c[nH]c5ccccc45)n3)c2)c1 | – | 3.16 µM (active) | –
28 | CC1(C)[C@@H](O)CC[C@]2(C)[C@H]3C(=O)C=C4[C@@H]5C[C@@](C)(C(=O)O)CC[C@]5(C)CC[C@@]4(C)[C@]3(C)CC[C@@H]12 | – | – | inactive
29 | C=CC(=O)Nc1cccc(Nc2nc(Nc3ccc(Oc4ccnc(C(=O)NC)c4)cc3)ncc2F)c1 | – | 22.4 µM (active) | –
30 | NC[C@H]1O[C@H](O[C@H]2[C@H](O)[C@@H](O[C@H]3O[C@H](CO)[C@@H](O)[C@H](N)[C@H]3O)[C@H](N)C[C@@H]2N)[C@H](N)C[C@@H]1O | -8.09% | – | –
31 | C1=C/COCc2cc(ccc2OCCN2CCCC2)Nc2nccc(n2)-c2cccc(c2)COC/1 | – | 3.16 µM (active) | –
32 | CNC(=O)CCc1cc(-c2ccc(-c3ccc(C(F)(F)F)cc3)cc2)n(-c2ccc(N3CCNCC3)cc2)n1 | -95.7% | – | –
33 | CC[C@]12C=CCN3CC[C@@]4(c5cc([C@@]6(C(=O)OC)C[C@H]7C[C@@H](C(C)(F)F)CN(Cc8c6[nH]c6ccccc86)C7)c(OC)cc5N(C)[C@H]4[C@@](O)(C(=O)OC)[C@@H]1OC(C)=O)[C@@H]32 | -76.7% [at 19 µM] | – | –
34 | Cc1c(CN2CCC(Nc3ncnc4sc(CC(F)(F)F)cc34)CC2)ccc2c1cc(C#N)n2Cc1cn[nH]c1 | – | 8.91 µM (active) | –
35 | CCC(=C/[C@H](C)C/C=C/C(C)=C/[C@@H](C)C(=O)[C@@H](C)[C@H](O)[C@@H](C)C/C(C)=C/C(=O)O)/C=C/[C@@H]1OC(=O)C=C[C@@H]1C | -94.2% | – | –
36 | Cc1ccc(NC(=O)NCc2ccc3c(c2)CN(C2CCC(=O)NC2=O)C3=O)cc1Cl (centres undefined) | -96.8% | – | –
37 | C=C1CC[C@@H]2[C@](C)(CO)[C@H](O)CC[C@@]2(C)[C@@H]1C/C=C1/C(=O)OC[C@H]1O | – | 25.1 µM (active) | –
38 | NC(=O)[C@H]1CCS[C@@H]2C[C@]3(CCCN3C(=O)Cc3ccc(NC(=O)COc4ccc(Cl)cc4Cl)cc3)C(=O)N12 | – | 25.1 µM (active) | –
39 | C=CC(=O)Nc1ccc(F)c(-c2ncnc3[nH]cc(C(=O)OCC)c23)c1 | – | – | inactive
